{
  "source": "ChEMBL document CHEMBL4513135",
  "about": "“CO-ADD screening of IQOG CSIS (Spain) compounds”",
  "key": {"Klebsiella pneumoniae": {"tested_on": "Klebsiella pneumoniae", "conditions": "Concentration 32 ug.mL-1; ASSAY_TEST Inhibition of Bacterial Growth; detection method Absorption (OD600); MEDIA CAMHB; plate type 384well; NBS; CORNING #3640; time 18 hr"}, "Candida albicans": {"tested_on": "Candida albicans", "conditions": "32 ug/mL"}, "Cryptococcus neoformans": {"tested_on": "Cryptococcus neoformans", "conditions": "Concentration 32 ug.mL-1; ASSAY_TEST Inhibition of Fungal Growth; detection method Resazurin; Absorption (OD600-OD570); plate type 384well; NBS; CORNING #3640"}},
  "note": "Potency and affinity values are given separately.",
  "data": [
    {"smiles": "C#CCN(C)c1nc(N(C)CC#C)c(C#N)cc1C#N", "values": [
      {"measurement": "Inhibition", "setting": "Klebsiella pneumoniae", "result": 11.71, "unit": "%"},
      {"measurement": "Inhibition", "setting": "Candida albicans", "result": 2.14, "unit": "%"},
      {"measurement": "Inhibition", "setting": "Cryptococcus neoformans", "result": -56.65, "unit": "%"}
    ]},
    {"smiles": "CCOc1nc2nc3c(c(N)c2cc1C#N)CCCC3", "values": [
      {"measurement": "Inhibition", "setting": "Klebsiella pneumoniae", "result": -2, "unit": "%"},
      {"measurement": "Inhibition", "setting": "Candida albicans", "result": 2.23, "unit": "%"},
      {"measurement": "Inhibition", "setting": "Cryptococcus neoformans", "result": -62.45, "unit": "%"}
    ]},
    {"smiles": "CC1Cc2ccccc2N1/N=C/c1ccccc1", "note": "(configuration not stated)", "values": [
      {"measurement": "Inhibition", "setting": "Klebsiella pneumoniae", "result": 2.26, "unit": "%"},
      {"measurement": "Inhibition", "setting": "Candida albicans", "result": -2.78, "unit": "%"},
      {"measurement": "Inhibition", "setting": "Cryptococcus neoformans", "result": -3.88, "unit": "%"}
    ]},
    {"smiles": "O=C(NNCc1c[nH]c2ccccc12)c1cccc2ccccc12", "values": [
      {"measurement": "Inhibition", "setting": "Klebsiella pneumoniae", "result": 7.23, "unit": "%"},
      {"measurement": "Inhibition", "setting": "Candida albicans", "result": 1.53, "unit": "%"},
      {"measurement": "Inhibition", "setting": "Cryptococcus neoformans", "result": -1.11, "unit": "%"}
    ]},
    {"smiles": "COc1cccc(C2C(C#N)=C(N)Oc3ccc4ccccc4c32)c1", "note": "(configuration not stated)", "values": [
      {"measurement": "Inhibition", "setting": "Klebsiella pneumoniae", "result": 12.24, "unit": "%"},
      {"measurement": "Inhibition", "setting": "Candida albicans", "result": 1.77, "unit": "%"},
      {"measurement": "Inhibition", "setting": "Cryptococcus neoformans", "result": -37.42, "unit": "%"}
    ]},
    {"smiles": "C/C(Cc1ccccc1)=N\\NC(=O)c1c[nH]c2ccccc12", "values": [
      {"measurement": "Inhibition", "setting": "Klebsiella pneumoniae", "result": -16.37, "unit": "%"},
      {"measurement": "Inhibition", "setting": "Candida albicans", "result": 5.16, "unit": "%"},
      {"measurement": "Inhibition", "setting": "Cryptococcus neoformans", "result": 2.61, "unit": "%"}
    ]},
    {"smiles": "Cn1ccnc1C1C2=C(CC(C)(C)CC2=O)Oc2nc3c(c(N)c21)CCC3", "note": "(configuration not stated)", "values": [
      {"measurement": "Inhibition", "setting": "Klebsiella pneumoniae", "result": 9.18, "unit": "%"},
      {"measurement": "Inhibition", "setting": "Candida albicans", "result": -1.44, "unit": "%"},
      {"measurement": "Inhibition", "setting": "Cryptococcus neoformans", "result": -62.95, "unit": "%"}
    ]},
    {"smiles": "COc1ccc(CNNC(=O)c2cc3ccccc3[nH]2)cc1O", "values": [
      {"measurement": "Inhibition", "setting": "Klebsiella pneumoniae", "result": 4.75, "unit": "%"},
      {"measurement": "Inhibition", "setting": "Candida albicans", "result": 0.7, "unit": "%"},
      {"measurement": "Inhibition", "setting": "Cryptococcus neoformans", "result": 0.55, "unit": "%"}
    ]},
    {"smiles": "NNC(=O)CCc1c[nH]c2ccccc12", "values": [
      {"measurement": "Inhibition", "setting": "Klebsiella pneumoniae", "result": 5.25, "unit": "%"},
      {"measurement": "Inhibition", "setting": "Candida albicans", "result": 0.67, "unit": "%"},
      {"measurement": "Inhibition", "setting": "Cryptococcus neoformans", "result": -3.69, "unit": "%"}
    ]}
  ]
}
